From PubChem BioAssay
KCNQ2 enhance: KCNQ2 (rat) channel potentiation | 310,000 compounds, 0.54% hits | CHO-K1 KCNQ2, FluxOR thallium flux fluorescence; stronger effect = higher value | O88943 | B-score at 10 µM;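 active = fluorescence ratio B-score at least 3 SD of library B-scores, with initial fluorescence B-score within 3 of them, cut at about 5.3 in these data; same plate scores as AID 2156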;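 note: B-score of peak minus minimum over baseline fluorescence ratio after K+ and Tl+ stimulus; positive B-score means potentiation of KCNQ2 with more thallium influx and brighter signal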
Target sequence (O88943 whole entry, looked up): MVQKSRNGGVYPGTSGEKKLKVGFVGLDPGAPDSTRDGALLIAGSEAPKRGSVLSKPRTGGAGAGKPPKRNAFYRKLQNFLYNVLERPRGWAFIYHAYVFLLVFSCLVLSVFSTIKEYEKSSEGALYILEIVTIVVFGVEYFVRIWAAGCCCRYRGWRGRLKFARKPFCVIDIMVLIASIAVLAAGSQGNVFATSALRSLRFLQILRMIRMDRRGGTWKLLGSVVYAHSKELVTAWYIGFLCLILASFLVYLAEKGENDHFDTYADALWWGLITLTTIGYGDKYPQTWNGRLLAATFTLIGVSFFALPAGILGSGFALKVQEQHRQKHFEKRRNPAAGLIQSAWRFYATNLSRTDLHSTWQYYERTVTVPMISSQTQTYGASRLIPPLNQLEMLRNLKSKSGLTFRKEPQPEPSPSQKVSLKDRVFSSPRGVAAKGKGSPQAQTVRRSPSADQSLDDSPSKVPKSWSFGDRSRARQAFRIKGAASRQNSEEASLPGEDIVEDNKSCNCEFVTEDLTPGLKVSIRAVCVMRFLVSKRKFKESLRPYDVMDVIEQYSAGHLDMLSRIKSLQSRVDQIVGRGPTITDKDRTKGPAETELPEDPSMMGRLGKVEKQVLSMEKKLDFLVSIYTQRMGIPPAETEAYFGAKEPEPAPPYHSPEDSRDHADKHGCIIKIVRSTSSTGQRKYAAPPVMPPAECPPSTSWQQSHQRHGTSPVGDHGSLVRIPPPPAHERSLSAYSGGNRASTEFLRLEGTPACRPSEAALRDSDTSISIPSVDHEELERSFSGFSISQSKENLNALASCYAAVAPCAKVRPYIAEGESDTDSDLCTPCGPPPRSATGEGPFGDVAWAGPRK
KCNQ2 block: inhibitors of rat KCNQ2 potassium channel. 310,000 compounds, 1.1% hits. B-score at 10 µM. O88943. CHO-K1 KCNQ2, FluxOR thallium flux, 20 min; stronger effect = lower value;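 active = fluorescence ratio B-score at most minus 3 library SDs, with starting brightness B-score within 2 library SDs, cut at about -5.5 in these data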
An asterisk follows results filed as active; i = inactive; . = no result shown. Only some compounds are listed: those with a hit (about 1.6% of all), similar ones and a draw of the others.

SMILES | KCNQ2 enhance | KCNQ2 block
Clc1cccc(N/N=C(\Cc2nc3ccccc3[nH]2)c2ccccc2)c1 | -6.3 | -6.3*
COc1ccc(-c2nc(CS(=O)CC(=O)NCCN3CCCCC3C)c(C)o2)cc1OC (centres undefined) | 1.4 | i
Cc1cccc(COCC(Cc2ccccc2)N2CCN(C(=O)c3cccc(C)c3)CCC2=O)c1 (centres undefined) | -5.8 | -5.8*
CCN(CC)CCCN(C(=O)c1ccco1)c1nc(-c2ccc(C)cc2)cs1 | . | i
Nc1ncn(-c2ncc(C(F)(F)F)cc2Cl)n1 | 0.08 | i
CCOC(=O)N1CCC(NS(=O)(=O)c2ccc(C#N)cc2)CC1 | 0.35 | i
COc1ccc(OCCNC2CCCC2)cc1 | 1.1 | i
CC1CCN(C(=O)C2CCN(S(=O)(=O)c3cccc4nsnc34)CC2)CC1 | . | i
CCN(CC)S(=O)(=O)c1ccc(OC)c(NC(=O)c2cc(=O)[nH]c3ccccc23)c1 | 0.22 | i
O=S(=O)(c1cccc(F)c1)N1CCc2sccc2C1c1ccc(OC(F)(F)F)cc1 (centres undefined) | -5.9 | -5.9*
Cn1c(C(=O)Nc2ccc(Cl)cc2)cc2cc(Cl)ccc21 | . | i
CC(=O)c1ccc(NC(=S)N2CCCC(CO)C2)cc1 (centres undefined) | 13* | i
Cc1cc(C)c(C)c(S(=O)(=O)NC(C(=O)O)C(C)C)c1C (centres undefined) | 0.04 | i
COc1ccccc1NC(=O)C(C)OC(=O)C1CC(=O)N(c2ccc3c(c2)OCCO3)C1 (centres undefined) | . | i
CC(NC(=O)CCCCCCN1C(=O)c2ccccc2C1=O)c1ccc2c(c1)CCCC2 (centres undefined) | 5.3* | i
OC(CCN1CCCCC1)(c1ccccc1)C1CCCCC1 (centres undefined) | . | i
COc1ccc(CCN(C)Cc2nc(-c3cnccn3)no2)cc1OC | 0.18 | i
CC(C)[C@H](NC(=O)c1ccccc1)C(=O)OCC(=O)NCCc1ccc(F)cc1 | . | i
OC(c1ccccc1)(C1CCCCC1)C(CN1CCOCC1)c1ccccc1 (centres undefined) | -5.7 | -5.7*
Cc1cc(C)n(CCOC(=O)c2sc3ccccc3c2Cl)n1 | -10 | -10*
Cc1ccc(CN2CCN(/N=C\C=C\c3ccccc3)CC2)cc1 | . | i
Fc1cccc(CO/N=C/c2c(-c3ccccc3)nc3ccc(Cl)cn23)c1 | -6.8 | -6.8*
Cc1cc(-c2ccc(S(=O)(=O)N(C)c3ccc(C)c(C)c3)s2)on1 | -6.7 | -6.7*
O=C(CSc1nnc(Cc2cccs2)n1CCc1ccccc1)N1CCCc2ccccc21 | -6.5 | -6.5*
O=C(c1cnn2c(C(F)F)cc(-c3ccccc3)nc12)N1CCc2ccccc2C1 | -6.3 | -6.3*
SMILES | KCNQ2 enhance | KCNQ2 block
OCCCn1c(C2CCCN2c2nc(-c3ccc(F)cc3)cs2)nc2cc(Cl)c(Cl)cc21 (centres undefined) | 0.26 | i
COc1ccc2[nH]c3c(=O)n(CCCC(=O)NC4CCCCC4C)c(=S)[nH]c3c2c1 (centres undefined) | 1.5 | i
Cc1ccc(-n2nc3c(=O)n(CCCC(=O)NCc4ccco4)nc(C)c3c2C)cc1 | 0.57 | i
CC(=O)Nc1c(O)nc(SCC(=O)Nc2nnc(SCc3ccccc3)s2)[nH]c1=O | 0.83 | i
O=C(NCc1ccccc1)c1noc2c1CCCC2 | . | i
CN(C)c1nc(NCc2ccccc2)nc(SCC(=O)Nc2ccccc2)n1 | 0.48 | i
O=C1CN(c2nc(-c3cccnc3)nc3sc4c(c23)CCCC4)CCN1 | -5.7 | -5.7*
O=C(NCc1ccco1)c1ccc(N2CCCCC2)c([N+](=O)[O-])c1 | 1.1 | i
Cc1c(CCOC(=O)C2C3CC4CC(C3)CC2C4)sc[n+]1CC(=O)c1ccc(Br)cc1 (centres undefined) | -7.2 | -7.2*
O=C(C1CC2C=CC1C2)N1CCN(c2ccccc2)CC1 (centres undefined) | . | i
CCNC(=S)N1CCc2ccccc2C1 | 0.35 | i
O=C(OCc1ccccc1Cl)c1cccnc1Cl | . | i
Cc1cccc(NC(=S)NC(=O)c2cccs2)n1 | 1.5 | i
O=C(NC1CCCC1)c1ccc2c(c1)N(Cc1ccc(F)cc1)CCS2 | -6.4 | -6.4*
OC1(Cc2ccccc2)CCNCC1 | 0.02 | i
Cc1cc(Br)ccc1NC(=O)CN(C)C(=O)c1cc([N+](=O)[O-])ccc1N1CCOCC1 | -6.5 | -6.5*
Cn1c(CNc2ccc(Cl)cc2)nc2ccccc21 | . | i
Cc1ccc(S(=O)(=O)NCC(=O)N(c2ccccc2)C(C(=O)NCc2ccccc2)c2ccco2)cc1 (centres undefined) | -6.9 | -6.9*
CC1(C)CC(c2nc(-c3ccc(Br)cc3)cs2)CCS1 (centres undefined) | . | i
CCCCCNC(=O)c1ccc2c(=O)n(CCCN3CCCC3=O)c(=S)[nH]c2c1 | . | i
Cc1sc2nc(-c3ccccn3)[nH]c(=O)c2c1-c1ccccc1 | 13* | i
O=C(C1CCCC1)N1CCC(CC2CC(c3cccc(Br)c3)=NO2)(C(=O)NCC2CCCCC2)CC1 (centres undefined) | . | i
Fc1cccc(-c2cc3nc4c(c(NCc5ccco5)n3n2)CCCC4)c1 | . | i
COc1ccccc1N1CCN(C(=O)C(C)N(c2ccccc2)S(C)(=O)=O)CC1 (centres undefined) | -5.7 | -5.7*
CCCn1c(=O)c(C(=O)NCc2cccnc2)c(O)c2ccccc21 | . | i
SMILES | KCNQ2 enhance | KCNQ2 block
COc1ccccc1NC(=O)CN1CCN(c2ccccc2F)CC1 | -5.8 | -5.8*
Cc1ccc(C)c(N2CCN(C(=O)Cn3cccc3)CC2)c1 | 1.2 | i
CCCC(=O)Nc1nnc(SCC(=O)NC2CC2)s1 | . | i
CCOC(=O)c1c(C)nc2c(c1-c1cc(OC)ccc1OC)C(=O)c1ccccc1-2 | 0.12 | i
CC(C)c1nc(SCC(=O)N2CCN(c3ccccc3)CC2)c2c(=O)n(C)c(=O)n(C)c2n1 | 6.2* | i
CN(C)c1nc(N/N=C/c2c[nH]c3ccccc23)nc(N2CCOCC2)n1 | 1.7 | i
COc1ccc(NC(=O)/C(=C\c2ccccc2)NC(=O)c2ccco2)cc1 | 0.69 | i
C=CCn1c(Cc2cccs2)nnc1SCC(=O)Nc1cc(OC)cc(OC)c1 | . | i
Cn1c(SCC(=O)Nc2ccccc2)nc2ccccc2c1=O | . | i
COc1ccc(C(=O)NN/C(C)=C/C(=O)C(F)(F)C(F)(F)C(F)(F)F)cc1 | 10* | i
CC1CCN(C(=O)CCCC(=O)N2CCC(C)CC2)CC1 | 1.2 | i
OCCN1CCN(CCCN2c3ccccc3Sc3ccc(Cl)cc32)CC1 | . | i
Cc1cccc2cc(C#N)c(SCC(=O)N3CC(=O)Nc4ccccc43)nc12 | 0.49 | i
COc1cc(/C=N/NC(=O)c2cccc(C)c2)ccc1OCC(=O)Nc1ccccc1 | . | i
N#CC(c1ccccc1)(c1ncc(C(F)(F)F)cc1Cl)N1CCOCC1 (centres undefined) | -7 | -7*
COc1ccccc1OCCCOc1c(Cl)cc(C)cc1Cl | 0.23 | i
O=C1C(Cl)=C(NS(=O)(=O)c2ccc([N+](=O)[O-])cc2)C(=O)c2ccccc21 | -6 | -6*
